Results: PubChem BioAssay (NCI)
Where “and” joins values, the source holds several entries; their conditions need not be identical. Equal entries are not always repeated. The panel holds about 83,000 compounds, 20% with a hit somewhere; the sample as a whole holds those more often.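 Assay: single dose, 48 h. Readout: percent growth (0 = no net growth; negative = cell death). Active: <10.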 Calls of active or inactive are those of the source.

Experiments:
Assay in all cases: NCI-60 one-dose screen, 48 h (100 = growth as untreated, 0 = no growth, -100 = all killed)
[1] = test system: HCT-15 colon; settings: 10 µM
[2] = test system: HT29 colon; settings: 10 µM
[3] = test system: SNB-75 CNS; settings: 10 µM
[4] = test system: SNB-19 CNS; settings: 10 µM
[5] = test system: U251 CNS; settings: 10 µM
[6] = test system: PC-3 prostate; settings: 10 µM
[7] = test system: SK-MEL-5 melanoma; settings: 10 µM
[8] = test system: UACC-62 melanoma
[9] = test system: LOX IMVI melanoma; settings: 10 µM
[10] = test system: SK-MEL-28 melanoma; settings: 10 µM
[11] = test system: SK-MEL-2 melanoma; settings: 10 µM
[12] = test system: EKVX NSCLC; settings: 10 µM
[13] = test system: SN12C renal; settings: 10 µM
[14] = test system: UO-31 renal; settings: 10 µM
[15] = test system: TK-10 renal
[16] = test system: ACHN renal; settings: 10 µM
[17] = test system: CAKI-1 renal; settings: 10 µM
[18] = test system: A498 renal; settings: 10 µM
[19] = test system: CCRF-CEM leukemia; settings: 10 µM
[20] = test system: MOLT-4 leukemia; settings: 10 µM

Measured: growth

O=[N+]([O-])c1ccc(O)c(S(=O)(=O)O)c1
inactive: [1] 98.1% | [2] 104% | [3] 98.6% | [4] 105% | [5] 102% | [6] 97.3% | [7] 121% | [8]; 10 µM unless noted 97.5% | [9] 98.2% | [10] 116% | [11] 108% | [12] 105% | [13] 90.2% | [14] 116% | [15]; 10 µM unless noted 121% | [16] 95.2% | [17] 95.9% | [18] 114% | [19] 102% | [20] 98.4%

CN1C(=O)CN2CCc3ccccc3C2c2cc(Cl)ccc21 (stereo not given)
active: [10] -89.5%
inactive: [1] 89.7% | [2] 108% | [3] 96.1% | [4] 96.7% | [5] 103% | [6] 94.7% | [7] 91.5% | [8]; 10 µM unless noted 78.7% | [9] 94.7% | [11] 81.7% | [12] 91.5% | [13] 85.1% | [14] 74.3% | [15]; 10 µM unless noted 111% | [16] 93.6% | [17] 81% | [18] 54.5% | [19] 93.6% | [20] 105%

CC(=O)OCC1CCCO1 (stereo not given)
inactive: [1] 100% | [2] 101% | [3] 96.1% | [4] 105% | [5] 103% | [6] 108% | [7] 101% | [8]; 10 µM unless noted 99.8% | [9] 98% | [10] 108% | [11] 106% | [12] 96% | [13] 103% | [14] 92.2% | [15]; 10 µM unless noted 94.9% | [16] 106% | [17] 101% | [18] 101% | [19] 107% | [20] 97.6%

NC(C(=O)O)C(O)c1ccco1 (stereo not given)
inactive: [1] 99.1% | [2] 120% | [3] 106% | [4] 114% | [5] 102% | [6] 96% | [7] 104% | [8]; 10 µM unless noted 113% | [9] 103% | [10] 107% | [11] 115% | [12] 109% | [13] 111% | [14] 96.6% | [15]; 10 µM unless noted 101% | [16] 113% | [17] 97.4% | [18] 94.5% | [19] 94% | [20] 112%

O=S(=O)(O)c1ccc(Cl)c(Cl)c1
inactive: [1] 107% | [2] 109% | [3] 91.6% | [4] 101% | [5] 105% | [6] 94.1% | [7] 107% | [8]; 10 µM unless noted 99% | [9] 91.8% | [10] 112% | [11] 103% | [12] 91.4% | [13] 97.9% | [14] 79.4% | [15]; 10 µM unless noted 100% | [16] 97.3% | [17] 84.8% | [18] 99.4% | [19] 103% | [20] 109%

Nc1ncnc2c1nc(N)n2C1OC(CO)C(O)C1O (stereo not given)
active: [1] -7.88% | [2] -4.96% | [3] -75.8% | [4] -16.5% | [5] 2.54% | [6] -11.7% | [7] -87.6% | [8]; 10 µM unless noted -68.3% | [9] -80.3% | [10] -48.1% | [11] -11.6% | [12] -33.2% | [13] -22.8% | [14] -53.9% | [15]; 10 µM unless noted -14.2% | [16] 2.76% | [17] -28.6% | [18] -80.3% | [19] 1.73% | [20] 1.73%

O=C(O)C(c1ccccc1)C(O)c1ccccc1 (stereo not given)
inactive: [1] 102% | [2] 96.5% | [3] 96.6% | [4] 103% | [5] 91.9% | [6] 92.6% | [7] 94% | [8]; 10 µM unless noted 93.6% | [9] 102% | [10] 103% | [11] 99.6% | [12] 108% | [13] 98.2% | [14] 94.4% | [15]; 10 µM unless noted 108% | [16] 96.6% | [17] 100% | [18] 69.8% | [19] 99.8% | [20] 87.5%

CN(c1ccccc1)c1ncnc2c1ncn2C
inactive: [1] 102% | [2] 102% | [3] 92.8% | [4] 102% | [5] 98.9% | [6] 95.8% | [7] 102% | [8]; 10 µM unless noted 96.8% | [9] 98.5% | [10] 112% | [11] 100% | [12] 102% | [13] 98% | [14] 79.9% | [15]; 10 µM unless noted 105% | [16] 101% | [17] 94% | [18] 88.4% | [19] 99.1% | [20] 95.6%

COc1cc2c3cc1Oc1c(OC)c(OC)cc4c1C(Cc1ccc(O)c(c1)Oc1ccc(cc1)CC3N(C)CC2)N(C)CC4 (stereo not given)
inactive: [3] 33.3% | [4] 27.2% | [8]; 10 µM 27.6% | [13] 16.9% | [16] 18.9% | [18] 21.4%
98.2% (inactive) and -80.6% (active): [8]; 100 µM
96% (inactive) and -100% (active): [15]; 100 µM
active: [1] 6.32% | [2] -21.8% | [5] -95.9% | [6] 1.26% | [7] -98.2% | [9] -90.5% | [10] -80.8% | [11] -16% | [14] 2.84% | [15]; 10 µM 4.81% | [19] 2.18% | [20] -3.59%
